# Source: PubChem (National Center for Advancing Translational Sciences (NCATS))
# ATXN2 expr inh = reduces ATXN2 reporter expression in HEK-293 cells | HEK-293 ATXN2-luciferase reporter, luminescence, 24 h | Potency, µM (titrated, usually from 57 µM), without a hit: at the highest dose activity change, negative = inhibition, most hits filed as inhibitors | actives 0.72% (n = 360,000) | AID 1745845; note: potency is the fitted concentration of half-maximal effect; % is set by controls: 0 for no effect and ±100 for the full control effect; nearly all actives have a fitted effect of over 55% in size
#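 qHTS (up to 57 uM final) was run with 24 h compound exposure of reporter cells at 37 °C. Each well was multiplexed: SteadyGlo luminescence measured ATXN2-luciferase expression after a fluorogenic Gly-Phe-AFC viability readout (25 uM final).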
# ATXN viability = viability counter-screen for ATXN expression inhibitors; AID 651635; S2 cells (HEK-293 line with an ATXN2-luciferase reporter) viability, CellTiter-Fluor protease fluorescence, 24 h; Potency, µM (top dose mostly 56.7 µM), hits mostly cytotoxic; actives 0.49% (n = 400,000); note: potency is the fitted concentration of half-maximal effect; nearly all actives have a fitted effect of over 40% in size
# TGFb inhibitor = blocks TGF-b signaling; actives 1.2% (n = 410,000); Potency, µM (series often up to 46.1 µM), for inactives: at the top dose activity, negative = inhibition, usual class: inhibitors; HepG2 CAGA-GFP TGF-b/SMAD3 reporter, GFP fluorescence, 18 h; TGF-beta stimulated, 500 pg/mL final; note: potency is the fitted concentration of half-maximal effect; % is set by controls: 0 for no effect and ±100 for the full control effect; nearly all actives have a fitted effect of over 65% in size
#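 Cell-based qHTS in HEPG2 carrying a CAGA-GFP Smad reporter; compounds added before 500 pg/mL final TGF-beta, 18 h incubation at 37 degrees C, GFP fluorescence quantified per cell by imaging cytometry.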
# HepG2 viability = counter-screen for TGF-b inhibitors: cytotoxicity in HepG2 cells | HepG2 CAGA-GFP viability, ATP luminescence, 18 h | Potency, µM (doses to about 46.1 µM), for inactives: at the highest dose activity change, negative = cytotoxicity, most hits filed as cytotoxic | actives 0.76% (n = 410,000); note: potency is the fitted concentration of half-maximal effect
#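 CellTiter-Glo luminescence gave cytotoxicity after 18 hours at 37 degrees C. The cells were HepG2 CAGA-GFP in 1% FBS DMEM, stimulated with 500 pg/mL TGF-beta after compound addition. %Activity was normalised to no-cell wells (complete cell-killing) and DMSO (no toxicity), and curves were fitted and classified.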
# DRD3 antagonist = blocks the human D3 dopamine receptor. actives 2.5% (n = 360,000). D3R cells, DiscoveRx beta-arrestin luminescence, antagonist mode; active compounds read low. AID 652054. P35462. max response, negative = inhibition, %; in the data active = max response below about -50%; inconclusive = no clear call, values can overlap the other calls; note: % is set by controls: 0 for no effect and ±100 for the full control effect
# Target sequence (P35462 whole entry, looked up): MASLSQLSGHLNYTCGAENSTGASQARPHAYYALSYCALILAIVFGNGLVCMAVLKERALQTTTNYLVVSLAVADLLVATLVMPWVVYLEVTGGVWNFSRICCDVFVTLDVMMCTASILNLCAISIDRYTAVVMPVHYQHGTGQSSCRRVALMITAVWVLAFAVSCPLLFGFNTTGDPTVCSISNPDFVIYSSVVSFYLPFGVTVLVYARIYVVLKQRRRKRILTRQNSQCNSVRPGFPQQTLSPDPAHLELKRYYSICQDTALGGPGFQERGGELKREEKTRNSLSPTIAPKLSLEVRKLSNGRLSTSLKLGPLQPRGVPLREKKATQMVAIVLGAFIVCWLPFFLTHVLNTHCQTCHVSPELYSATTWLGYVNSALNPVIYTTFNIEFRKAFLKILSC
#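 Cells expressing the human receptor were seeded at 1500 cells/well, incubated overnight at 37 degrees C in 5% CO2, then exposed to library compounds with dopamine controls for 90 minutes at 37 degrees C before luminescent detection.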
# DRD3 agonist = D3 dopamine receptor (human) agonism. P35462. D3R DiscoveRx beta-arrestin cells, luminescence, 90 min. max activation, %. actives 0.58% (n = 410,000); in the data active = max activation above about 30%; note: 0% is about no effect
#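 Agonist-mode cell screen: cells plated at 1500/well and incubated overnight at 37 °C, then exposed to library compounds for 90 min at 37 °C. Detection reagent was added for 30–60 min at room temperature, and luminescence was read.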
# The depositor's hits bear a star; i = inactive; ? = inconclusive; / = not tested or not shown; [ ] = another dose, or the depositor's remark. Only some compounds are listed: those with a hit (about 4.7% of all), similar ones and a draw of the others. Unless noted, calls come from the whole dose curve; as a rule, active = well fitted curve in the direction sought with a large enough effect; inconclusive = small, poorly fitted or top-dose-only effect, or another doubt; inactive = no such curve, though single readings can be large; an effect the other way counts as inactive or inconclusive.
SMILES,ATXN2 expr inh,ATXN viability,TGFb inhibitor,HepG2 viability,DRD3 antagonist,DRD3 agonist
O=C(Nc1cccnc1Cl)c1cnn2c1NC(=C1CC1)C=C2C(F)F,/,/,-2%,10%,/,/
CCC(c1nnnn1Cc1cccs1)N1CCN(C(=O)c2ccco2)CC1 (stereo unspecified),1%,i,21%,-8%,-2,1
CCN1CCN(Cc2cccc(Oc3ccc(Cl)cc3)c2)CC1,-24%,i,?,-50%,-63*,-32
COCCC(=O)N1CCCC(CNS(=O)(=O)c2ccc(OC)cc2)C1 (stereo unspecified),-9%,i,-13%,-1%,-63*,-3
O=C(CCS(=O)(=O)c1nc(-c2cccs2)cc(C(F)(F)F)n1)Nc1cc(Br)ccc1O,/,/,2.5µM*,6.3µM*,/,-27
COc1ccc(N2CCN(C(=O)c3cn(C4CCCCC4)c(=O)c4c3c3ccccc3n4C)CC2)cc1,-8%,11µM*,?,-86%,/,5
CC(=O)c1ccc(NC(=O)CC2Sc3ccccc3NC2=O)cc1 (stereo unspecified),14%,i,-8%,-31%,/,7
O=c1cc(-c2ccccc2)nc(SCc2nc(-c3ccccc3Cl)no2)[nH]1,/,/,0%,-21%,/,-10
CCOC(=O)C1CCCN(C/C=C/c2ccccc2[N+](=O)[O-])C1 (stereo unspecified),0%,i,-9%,0%,-64*,-30
COCCN1CCN(C(=O)c2cnn(-c3nccc(-c4ccco4)n3)c2C(C)C)CC1,/,i,/,/,/,/
Cc1cc(C)cc(N2C(=O)CS(=O)(=O)C23C(=O)N(C)c2ccccc23)c1 (stereo unspecified),1%,i,5%,-2%,/,6
CCOC(=O)/C=C/C(=O)OCC(=O)Nc1cccc(Cl)c1Cl,1%,i,-27%,-26%,4,1
O=C/C=C/c1c(-c2ccccc2)cc2oc3ccccc3cc1-2,?,?,11µM*,16µM*,-66*,-7
O=C(Nc1ccccc1)c1ccccc1NS(=O)(=O)c1ccc(Cl)s1,?,?,13µM*,-31%,12,22
CCN1CCN(c2oc(-c3ccccc3C)nc2S(=O)(=O)c2ccccc2)CC1,-4%,i,13%,-20%,-83*,-36
CCN(c1ccc(C)cc1C)S(=O)(=O)c1nnc(NC(=O)c2ccc(F)cc2)s1,/,/,-29%,-44%,/,9
Cc1nc(SCC(=O)Nc2ccc(C)c(Cl)c2)cc(-c2ccccc2)n1,/,/,10µM*,-12%,/,17
O=C(NC(Cc1ccccc1)c1nc2ccccc2[nH]1)c1ccc(Cl)c([N+](=O)[O-])c1 (stereo unspecified),/,?,?,-3%,-63*,-19
COc1ccc(CCNCC(O)COc2cccc(C)c2)cc1OC (stereo unspecified),/,i,/,/,/,-7
Nc1cc(N)cc(N)c1,/,/,-6%,21%,/,/
Cc1ccc(NS(=O)(=O)c2cc(Br)cc3c2N(C(=O)C2CC2)CC3)cc1C,/,/,?,-17%,/,8
COc1ccccc1N1CCN(CC(O)COc2ccc(C)cc2C(C)(C)C)CC1 (stereo unspecified),/,/,?,16µM*,/,-10
O=C(c1ccc2c(c1)OCO2)c1cn(Cc2ccc(Cl)cc2)c2ccc(F)cc2c1=O,-21%,?,-4%,-19%,/,7
O=C(Cn1c(=O)n(Cc2ccccc2)c(=O)c2sc3ccccc3c21)Nc1ccc(F)cc1,-3%,i,-20%,-2%,/,-7
COC(=O)c1cccc(C(=O)N2CCc3c(C(=O)OC)c(OCc4ccccn4)cc(=O)n3CC2)c1,/,i,/,/,/,/
SMILES,ATXN2 expr inh,ATXN viability,TGFb inhibitor,HepG2 viability,DRD3 antagonist,DRD3 agonist
Cc1ccc(S(=O)(=O)N2CCC(c3nnc(-c4cccc(C)c4)o3)CC2)cc1,5.6µM*,7.9µM*,?,-42%,/,-1
CCCOc1ccc(C(=O)NNC(=S)NC(=O)CC)cc1,28µM*,/,-23%,-10%,?,-14
CCc1cccc(NC(=O)c2ccc3c(=O)n4nc(Nc5ccccc5OC)sc4nc3c2)c1,?,i,?,-50%,/,-8
CSc1ccc(C(=O)N2CCc3c(cnc(C)c3CNC(=O)c3cncs3)C2)cc1,/,i,/,/,/,/
CCOc1cc(CNCCO)cc(Br)c1OCc1ccc(Cl)cc1Cl,20µM*,/,?,16µM*,-5,6
CCN(CC)Cc1c(C(=O)N/N=C/c2ccncc2)nnn1-c1nonc1N,-5%,i,0%,10%,-19,-11
CC1=C/C(=N\OS(=O)(=O)c2ccccc2)C(C(C)C)=CC1=O,?,/,?,-97%,-15,-4
CC#CCn1c(N2CCC[C@@H](N)C2)nc2c1c(=O)n(Cc1nc(C)c3ccccc3n1)c(=O)n2C,-19%,/,/,/,/,/
COc1cc(C(=S)N2CCC(Cc3ccccc3)CC2)ccc1OCC(N)=O,-27%,i,?,-1%,-5,2
